MazF activator: MazEF (E. coli) toxin RNase activation | activation, % at 20 µM | P0AE70 | AID 504720 | actives 0.32% (n = 350,000) | FAM/BHQ RNA-DNA oligo cleavage fluorescence, 5 h; in the data active = activation above about 50%
Target sequence (P0AE70 whole entry, looked up): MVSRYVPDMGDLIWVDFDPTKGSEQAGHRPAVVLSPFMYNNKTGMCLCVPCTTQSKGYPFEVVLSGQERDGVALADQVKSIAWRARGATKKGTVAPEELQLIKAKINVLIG
Mtb bLac sens: beta-lactam sensitization of Mtb H37Rv; inhibition, % at 25 µM; M. tuberculosis H37Rv growth with meropenem, percent inhibition; actives 0.27% (n = 330,000); AID 434955;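 also: growth measured after seven days incubation then overnight dye step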
Vc quorum ag-1: inducers of Vibrio cholerae quorum light production without autoinducers; V. cholerae BH1578 lux reporter, luminescence, 6 h; actives 0.16% (n = 350,000); AID 588436; activation, % at 18.7 µM; in the data active = activation mostly above about 9.7%, no sharp cut-off
Rv3671c protease: Rv3671c (M. tuberculosis) protease inhibition. P9WHR9. inhibition, % at 5.96 µM. actives 0.048% (n = 320,000). AID 2606; in the data active = inhibition above about 38%;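 also: extracellular domain of Rv3671c used as enzyme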
Target sequence (P9WHR9 whole entry, looked up, the tested form may be a part): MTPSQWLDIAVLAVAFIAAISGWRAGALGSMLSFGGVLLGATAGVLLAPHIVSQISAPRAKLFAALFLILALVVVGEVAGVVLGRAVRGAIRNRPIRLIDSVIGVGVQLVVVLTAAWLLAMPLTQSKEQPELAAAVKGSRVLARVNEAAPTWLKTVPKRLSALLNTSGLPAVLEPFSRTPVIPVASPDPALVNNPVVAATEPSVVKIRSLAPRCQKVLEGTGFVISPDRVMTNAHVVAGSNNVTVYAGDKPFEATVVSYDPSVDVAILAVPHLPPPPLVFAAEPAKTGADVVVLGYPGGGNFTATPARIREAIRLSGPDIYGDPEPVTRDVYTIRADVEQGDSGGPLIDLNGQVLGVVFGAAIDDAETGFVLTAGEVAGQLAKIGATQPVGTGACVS
FadD28 binding: inhibitors of Mycobacterium tuberculosis FadD28 bisubstrate binding | actives 0.22% (n = 360,000) | FadD28 bisubstrate probe binding, fluorescence polarization | inhibition, % at 12.5 µM | AID 588549; in the data active = inhibition above about 8.5%, passing the limit was not always enough
Mtb UGM inh: blocks M. tuberculosis UGM enzyme. AID 504406. actives 0.06% (n = 320,000). inhibition, % at 10 µM. P9WIQ1. purified UGM, fluorescence polarization probe displacement; in the data active = inhibition above about 10%, passing the limit was not always enough
Vc quorum ag-2: inducers of V. cholerae quorum light production without autoinducers | shares compounds with Vc quorum ag-1 | V. cholerae BH1578 lux reporter, luminescence, 6 h | activation, % at 50 µM | 620 tested, under 10 active
HeLa tox: kills HeLa cells within 24 hours | shares compounds with Vc quorum ag-1 | activity change, negative = cytotoxicity, % at 35 µM | 25 tested, under 10 active | HeLa viability, CellTiter-Glo ATP luminescence;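 active = signal drop with fitted half-maximal concentration at or below twice the highest valid dose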
A number is an active result; n = inactive; u = inconclusive; x = no result given; + = active, no number. Only some compounds are listed: those with a hit (about 0.74% of all), similar ones and a draw of the others. Unless noted, no rule for the calls is given here.

SMILES	MazF activator	Mtb bLac sens	Vc quorum ag-1	Rv3671c protease	FadD28 binding	Mtb UGM inh	Vc quorum ag-2	others
CCc1ccc(C(=O)OCC(=O)NC2CCCC2)cc1	n	n	x	n	n	n	n
Cc1cccc(-c2noc(CN(C(=O)C34CC5CC(CC(C5)C3)C4)C(C)C)n2)c1	n	n	18	n	n	n	n
N=c1c2ccccc2nnn1-c1ccc(C(F)(F)F)cc1	n	n	n	n	n	n	x
COc1ccccc1NC(=O)COC(=O)c1oc2ccccc2c1C	n	n	26	n	n	n	n	HeLa tox=n
COc1ccc(-c2csc(/C(C#N)=C\c3ccc(OC)c([N+](=O)[O-])c3)n2)cc1	n	n	n	n	n	n	x
Cc1ccccc1OCC(=O)OCC(=O)N1CCCc2ccccc21	n	n	n	n	n	n	n
CC(C)c1ccc(C(=O)OCC(=O)NC2CCCC2)cc1	n	n	+	n	n	n	n
Nc1nc(SCc2nc3sc4c(c3c(=O)[nH]2)CCCC4)n[nH]1	n	n	31	n	n	n	n
COc1ccc(OC)c(NC(=O)Nc2cccc(Cn3cccn3)c2)c1	n	n	n	n	n	n	n
COCC(=O)c1[nH]c2ccccc2c1C	n	n	n	n	n	n	x
CC1=C/C(=C\c2ccc(Br)o2)C(=O)O1	n	n	n	n	n	n	x
O=C(O)c1ccc(Nc2ccc([N+](=O)[O-])c3nonc23)cc1	n	n	n	x	n	n	x
O=S(=O)(Nc1cccc(S(=O)(=O)N2CCCCC2)c1)c1ccccc1F	n	n	26	n	n	n	n
COc1cccc(CNC(=O)COC(=O)CN(C)S(=O)(=O)c2ccc(NC(C)=O)cc2)c1	n	n	n	n	n	n	n
O=C(Nc1c(F)c(F)c(F)c(F)c1F)C1CCCCC1	n	n	n	n	n	n	n
CCOC(=O)c1cnc(SCC(=O)OCC(=O)NC2CCS(=O)(=O)C2)nc1N (stereo not given)	n	n	32	n	n	n	n
COc1ccc(/C=C2\SC(=O)N(CC(=O)Nc3ccc(F)cc3)C2=O)cc1O	n	n	n	n	n	n	x
Cc1ccccc1C(=O)Nc1cccc(N)c1	n	n	48	n	n	n	n
CCC1(c2ccccc2)NC(=O)N(CC(=O)N(C)Cc2c(F)cccc2Cl)C1=O (stereo not given)	n	n	n	n	n	n	x
O=C(Nc1ccc(S(=O)(=O)Nc2ncccn2)cc1)C1CC(=O)N(c2ccccc2)C1 (stereo not given)	n	x	n	x	n	x	n
Cc1cccc(C(=O)N[C@H](C(=O)Nc2ccc(C)c(S(=O)(=O)N3CCOCC3)c2)C(C)C)c1	n	n	n	n	n	n	x
O=C(NCc1ccccc1Cl)[C@@H]1CCCN1S(=O)(=O)c1ccc(Cl)cc1	n	n	n	n	n	n	x
CCOC(=O)Cc1c(C)[nH]c(=S)[nH]c1=O	n	n	17	n	n	n	n
CC(C)(C)c1ccc(S(=O)(=O)N2CCN(CC(=O)NC(=O)NC3CCCCC3)CC2)cc1	n	n	n	n	n	n	x
COc1ccc(S(=O)(=O)NC(=O)C2(C)CCN2C(=O)C2(c3ccccc3)CCCC2)cc1 (stereo not given)	x	x	n	x	n	x	x
SMILES	MazF activator	Mtb bLac sens	Vc quorum ag-1	Rv3671c protease	FadD28 binding	Mtb UGM inh	Vc quorum ag-2	others
NC(=O)c1cc(Br)cc(C2CCCCC2)c1O	n	n	x	n	n	n	n
COc1ccccc1NC(=O)COC(=O)c1cc(C)oc1C	n	n	x	n	n	n	n
O=C(NCc1cccs1)C1CCCN(C(=O)Nc2ccccc2)C1 (stereo not given)	n	n	n	n	n	n	x
COc1cc(NC(=O)Cn2nnc(-c3ccncc3)n2)cc(OC)c1	n	n	n	n	n	n	x
Cc1ccc(Oc2ccc(S(=O)(=O)N3CCOCC3)cc2C(N)=O)c(-n2nc3ccccc3n2)c1	n	n	25	n	n	n	n
Cc1cc(C(=O)OCC(=O)Nc2c(Cl)cccc2C(F)(F)F)c(C)o1	n	n	n	n	n	n	n
Cc1ccc(C#N)c(SCc2cccc(Br)c2)n1	n	n	n	n	n	n	x
O=C(Nc1ccccc1)c1cc(C2COCCN2C(=O)c2cccs2)on1 (stereo not given)	x	x	n	x	n	x	x
O=C(NCc1ccccn1)c1ccc(CS(=O)(=O)Cc2ccc(Cl)cc2)o1	n	n	15	n	n	n	n
CC(=O)Nc1ccc(C(=O)OCc2ccccc2Br)cc1	n	n	n	n	n	n	x
Cc1cccc(NC(=O)c2ccc(NCC3CCCO3)c([N+](=O)[O-])c2)n1 (stereo not given)	n	n	n	n	n	n	x
COc1cc(SC)ccc1C(=O)OCC(=O)NC1CCCC1	n	n	741	n	n	n	n
COCCCN(Cc1ccco1)C(=O)c1cc2c(s1)-c1ccc(Cl)cc1S(=O)(=O)C2	n	n	n	n	n	n	x
O=c1cc(CSc2ccccn2)c2ccccc2[nH]1	n	n	27	n	n	n	n
CNc1ccc(-c2cccc(C(=O)N3CCOCC3)c2)cn1	x	x	n	x	n	x	x
Cc1ccc(N2CCN(Cc3ccccc3)CC2=O)c(C)c1	n	n	n	n	n	n	x
CCN1CCN(c2cc(C)c3cc(NC(=O)c4ccncc4)ccc3n2)CC1	n	n	x	n	n	n	x
O=[N+]([O-])c1ccc(Nc2c3ccccc3nc3ccccc23)cc1	n	x	n	x	n	x	x
COc1ccc(Cl)cc1NC(=O)COC(=O)c1cc(C)oc1C	n	n	+	n	n	n	n
CCC(C)Cn1c(S(=O)(=O)O)nc2ccccc21 (stereo not given)	n	n	n	n	n	n	n
CC(=O)Nc1ccc(Nc2nc(C)nc3c2oc2ccccc23)cc1	n	n	17	n	n	n	n
Cc1ccc(NC(=O)CN2C(=O)N/C(=C\c3cccn3-c3cccc(C(=O)O)c3)C2=O)cc1	n	x	n	x	u	x	x
CC1(C(=O)NCc2ccc(Cl)cc2)CCN1C(=O)c1cccc(F)c1 (stereo not given)	x	x	n	x	n	x	x
COc1ccc(S(=O)(=O)N2CCN(CC(=O)NC(Cc3ccccc3)C(C)=O)CC2)cc1 (stereo not given)	n	n	n	n	n	n	x
CCCc1cc(=O)n2[nH]cc(-c3ccc(Cl)cc3)c2n1	n	n	41	x	n	n	n
COc1ccc(S(=O)(=O)N2CCOCC2)cc1NC(=O)CSc1nnc(C2CC2)n1C1CC1	n	n	41	n	n	n	n
CC(C)[C@H](NC(=O)c1ccccc1F)C(=O)OCC(=O)NC1CC1	n	n	20	n	x	n	n
COc1cccc(-c2cc3nc(NCc4ccccc4F)n(C)c(=O)c3s2)c1	x	x	n	x	n	x	x
CCOC(=O)N1CCC(NC(=O)C2CCN(C(=O)N3CC(C)Oc4ccc(C)cc43)CC2)CC1 (stereo not given)	n	n	7.6	n	n	n	n

High-throughput results from PubChem.
